PubChem BioAssay (NCI)
This is part of a sample that, as a whole, favours compounds with a hit. Of some 79,000 tested, about 15% had one in any assay. Values without a mark were called inactive. Calls of active or inactive are those of the source. No stated cut-off is given here; in the data, active means growth inhibition above about 70%; inactive means the rest. Where a SMILES comes first, the peptide text is derived from it. [ ]: non-standard residue; d: D form. ξ: configuration not given here. ξF = NC(Cc1ccccc1)C(=O)O

Assays:
[1] = NCI Yeast Anticancer Drug Screen. Data for the rad50 strain (AID 155);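 further: 0% = growth of vehicle-only cultures of the same strain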; settings: S. cerevisiae rad50 strain growth inhibition; at 50.0 µM; active compounds read high
Method in brief: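 Yeast carrying a defined DNA repair defect were exposed to test compounds, and growth was compared with vehicle-treated controls to give percent inhibition.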

[2] = NCI Yeast Anticancer Drug Screen. Data for the mec2-1 strain (AID 157); settings: S. cerevisiae mec2-1 strain, at 50.0 µM, active compounds read high
Method in brief: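 Yeast mec2-1 mutant treated with compound. Readout: growth inhibition vs vehicle controls.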

[3] = NCI Yeast Anticancer Drug Screen. Data for the sgs1 mgt1 strain (AID 161);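 further: 0% = growth of cultures given vehicle only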; settings: S. cerevisiae sgs1 mgt1 strain, at 50.0 µM, active compounds read high
Method in brief: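 Genetically altered yeast, compound exposure, growth inhibition relative to vehicle.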

[4] = NCI Yeast Anticancer Drug Screen. Data for the cln2 rad14 strain (AID 165);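 further: 0% = growth equal to vehicle treated cultures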; settings: S. cerevisiae cln2 rad14 strain, at 50.0 µM, active compounds read high
Method in brief: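 cln2 rad14 yeast strain; compound exposure; growth inhibition read vs vehicle controls.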

[5] = NCI Yeast Anticancer Drug Screen. Data for the bub3 strain (AID 167); settings: S. cerevisiae bub3 mutant strain, at 50.0 µM, active compounds read high
Method in brief: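 Compounds were applied to a genetically altered yeast strain carrying a cell-cycle control defect. Growth inhibition was scored against vehicle-treated controls.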

[6] = NCI Yeast Anticancer Drug Screen. Data for the mlh1 rad18 strain (AID 175); settings: S. cerevisiae mlh1 rad18 strain growth inhibition; at 50.0 µM; active compounds read high
Method in brief: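 Yeast w/ defined DNA-repair lesions; compound exposure; growth vs vehicle controls → % inhibition.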

Compound | growth inhibition [1] | growth inhibition [2] | growth inhibition [3] | growth inhibition [4] | growth inhibition [5] | growth inhibition [6]
O=C1c2ccccc2C(=O)N1CCCO | -4.55% | -1.9% | -15.4% | -23.8% | -17.7% | 8.9%
O=C(NC(C(=O)O)c1ccccc1)c1ccc([N+](=O)[O-])cc1 (configuration not stated) | 8.2% | 10.1% | 13.4% | -0.6% | 31.6% | 11.6%
NC(=O)N/N=C(\CC1OC(=O)c2ccccc21)c1ccc([N+](=O)[O-])cc1 (configuration not stated) | 5.4% | 3.85% | -17.6% | 3.85% | -23.9% | 0%
CCCCCCCCCC[N+](C)(C)CC(O)CO (configuration not stated) | -51.8% | 7.9% | 2.2% | 9.45% | -2.85% | -11.3%
C=CC(Br)(CBr)CCC(Cl)C(C)C (configuration not stated) | 86.2% (active) | 90.7% (active) | 90.8% (active) | 91.7% (active) | 90.3% (active) | 90.5% (active)
CC(C)NCC(O)c1ccc(O)c2ncccc12 (configuration not stated) | 1.95% | 24.3% | 5.9% | 5.15% | -22.1% | -7.15%
O=C(NC(=S)Nc1cccc(Cl)c1)c1ccccc1 | 15.9% | 26.5% | 33.3% | -7.3% | 46.2% | 12.4%
N=c1ccc2ccccc2n1O | 10.6% | -3.85% | -4.2% | -49.1% | 7.2% | -7.9%
Nc1ccc(S(=O)(=O)Nc2nc3ccccc3nc2Nc2ccc(S(N)(=O)=O)cc2)cc1 | 6.3% | -5.05% | -13.8% | -13.7% | -10.3% | -13.6%
COc1ccccc1Br | -3.55% | 0.85% | -2% | -15.3% | -32.1% | -4%
CC(C)(C)NC(=O)CCC1C(C(=O)NC(C)(C)C)C2(Cl)C(Cl)=C(Cl)C1(Cl)C2(Cl)Cl (configuration not stated) | 6.2% | 12% | 1.6% | 9.8% | 15.6% | -2.05%
O/N=C1/C(=C/c2ccc(Br)cc2)CCCC1C(NO)c1ccc(Br)cc1 (configuration not stated) | 0.9% | -9.8% | -27.4% | 24.2% | 0.45% | -12.9%
CCOC(=O)C1S(=O)(=O)OCCOS1(=O)=O | -19.2% | -26.6% | -7.45% | 0.75% | -14.8% | -27.8%
CCCC(=O)n1[nH]c(=O)n(C(C)(C)C)c1=O | 2.3% | -7.65% | 14.8% | 6.4% | 7.5% | -22.8%
O=C1C(=O)c2ccccc2C(O)=C1Br | 27.9% | 39.4% | 49.4% | -61% | 28.4% | 29.8%
CN1C(c2ccccc2)=C(C#N)C(=O)CC(c2ccco2)N1C (configuration not stated) | 4.3% | -4.4% | 4.65% | 10.9% | 11% | 13.1%
COc1ccc(C)cc1NS(=O)(=O)c1ccccc1 | -7.45% | -33.4% | -8.2% | -12.5% | -9.65% | 10.4%
Cc1cc(N(CCC#N)CCC#N)ccc1/C(N=Nc1ccccc1)=N\NC(=O)c1ccccc1 | 22.3% | 16.6% | 11.2% | -8.5% | -16.1% | 31.8%
CC1=Nn2c(nnc2-c2ccc(Cl)cc2)NC(C)(C)C1 | 25.2% | 5.55% | 7.65% | 7.95% | 39.1% | 26.3%
CCOC(=O)/C(C#N)=C\Nc1ccc(C)cc1 | -0.85% | -26.6% | -7.95% | -2.55% | -12.1% | -8.75%
CN(C)C(=O)C1C2CC3OC(=O)C1C3C2 (configuration not stated) | 15.8% | -5.4% | 6.2% | -41.3% | -1.65% | -0.6%

Compound | growth inhibition [1] | growth inhibition [2] | growth inhibition [3] | growth inhibition [4] | growth inhibition [5] | growth inhibition [6]
CNc1ccc(C(=O)O)cc1C | 1.25% | 12.6% | 9.8% | -15.8% | -56.4% | 0.4%
O=c1c2cnc3c4cccnc4ccc3c2[nH]n1-c1ccccc1 | -22.6% | 8.15% | 14.2% | -15.4% | -9.85% | -2.8%
COc1ccc(CN2C(=S)SC(c3ccc(Cl)cc3)N2c2ccc(OC)cc2)cc1 (configuration not stated) | -25.1% | -19.6% | -9.2% | -37% | -1.35% | -19.8%
O=S(=O)(O)c1ccc(OCCCCCCCCCCOc2ccc(S(=O)(=O)O)cc2)cc1 | -14.6% | 9.15% | -9.6% | 0.7% | -5.35% | -8.1%
COC1OC2COC1(OCc1ccccc1)C1OC(C)(C)OC21 (configuration not stated) | -23.8% | -5.85% | -29.9% | -0.8% | -26.2% | 5.35%
COC(=O)C(C(=O)C(=O)Nc1nc2ccc([N+](=O)[O-])cc2s1)c1nc2ccc(Cl)cc2[nH]c1=O (configuration not stated) | 10.3% | 17.5% | 21.4% | 26.8% | 15% | -3.1%
N=C(N)c1ccncc1 | -0.6% | 5.75% | 8.45% | -32% | 4.75% | -1.95%
O=c1[nH]c(-c2cccc(F)c2)nc2ccccc12 | 16.9% | -10.9% | 3.1% | 19.2% | -7.4% | 10.2%
C/C(CCc1ccccc1)=N\Nc1ccc([N+](=O)[O-])cc1[N+](=O)[O-] | -31.9% | -44.6% | -2.9% | -17% | -17.4% | -19.4%
C=CCC(c1ccccc1)(c1ccccc1)c1ccccc1 | -3.35% | 5.25% | 3.65% | 3.55% | 7.25% | 8.25%
COc1cc(Cc2c(OC)c(OC)cc(C)c2C(=O)O)cc(OC)c1 | 18.6% | -12.8% | -1.75% | 6.95% | -13.9% | -14.4%
S=C1CC(c2ccccc2)Sc2ccccc2N1 (configuration not stated) | -1.45% | 1.85% | 13.9% | 1.8% | 30.3% | -25.6%
COCc1ccc(C(=O)Nc2c(N)ncnc2N)cc1 | 5.4% | 13.7% | -0.15% | 0.9% | 23.7% | -0.1%
CCOC(=O)C1CC1Cc1ccccc1 (configuration not stated) | -18.1% | -9.95% | -2.2% | -7.2% | 6.05% | -2.95%
COC(=O)C1(C(C)C(=O)c2ccc(Cl)cc2)NC(=S)NC(=O)C1C#N (configuration not stated) | 0.4% | 6.05% | -24.9% | -0.8% | -8.5% | 12.7%
C=C1OC(c2ccccc2NC)=NC12CCCCC2 | -11.6% | -51.5% | -9.9% | -2.65% | -14.8% | -11.2%
NC(Cc1ccccc1)C(=O)NCC(=O)O (configuration not stated) (H-[ξF]-Gly-OH) | -7.45% | 8.65% | -6.35% | -26.4% | -11.7% | -12.3%
CCOC(=O)C1CC(CCl)OC1=O (configuration not stated) | -3.65% | 7.1% | 2.1% | -22.9% | 0.6% | 3.95%
NS(=O)(=O)c1ccc(NCc2cnc3ccccc3c2)cc1 | -4.65% | -22.3% | 12% | -5.25% | 4.1% | 27.4%
COc1cc(-c2ccc(NC(=O)N3CC3)c(OC)c2)ccc1NC(=O)N1CC1 | 8.8% | -2.5% | 8.3% | 19.4% | -0.4% | 10.7%
Nc1nc2[nH]c(=O)c(C(=O)O)nc2c(=O)[nH]1 | 8.35% | -6.15% | -5.05% | -16.6% | 10.4% | -11.6%
